From PubChem BioAssay
Marburg entry inh: Marburg virus entry inhibition | Marburg virus pseudotyped entry inhibition, cell reporter | Potency, µM (series often up to 37.8 µM), for inactives: at the highest dose activity change, negative = inhibition, actives largely listed as inhibitors | actives 1.8% (n = 300,000) | AID 540276; calls by dose curve; tested in HEK293 cells; also: potency is read from the fitted curve at half-maximal effect; % is scaled to controls: 0 for no effect and ±100 for the full control effect
Shiga inhibitor: Shiga toxin inhibition; Vero cells, Shiga toxin protein synthesis inhibition reporter; inhibition, % at 38.7 µM; actives 9.2% (n = 290,000); AID 2315; in the data active = inhibition mostly above about 28%, no sharp cut-off; inactive = mostly below about 43%; also: 0% is about no effect
Lassa entry inh: Lassa virus entry inhibition | Potency, µM (top dose mostly 37.9 µM), inactives show top-dose activity change, negative = inhibition, most hits filed as inhibitors | Lassa virus pseudotype entry inhibition, cell reporter | AID 540256 | actives 1.2% (n = 300,000); calls by dose curve; tested in HEK293 cells; also: potency is read from the fitted curve at half-maximal effect; % is scaled to controls: 0 for no effect and ±100 for the full control effect; nearly all actives have a fitted effect of over 50% in size
CHX counter: counter-screen for Shiga toxin inhibitors: cycloheximide protein synthesis inhibition | max response, % | AID 2314 | cell reporter, cycloheximide protein synthesis inhibition counterscreen | actives 12% (n = 300,000); in the data active = max response mostly above about 13%, no sharp cut-off; inactive = mostly below about 14%; also: read at 38.3 µM for the half of the compounds with a filed dose; 0% is about no effect
Numbers without * were called inactive; ? = inconclusive; · = no result given; [ ] = dose if it differs, or a comment. Sampled rows, rich in hits. Any-hit rate of the full collection: about 12%.

SMILES	Marburg entry inh	Shiga inhibitor	Lassa entry inh	CHX counter
O=C(Nc1ccc(F)c(F)c1)c1ccc(F)c(S(=O)(=O)N2CCOCC2)c1	0.0%	-13.7	·	-5.2
COc1ccc(/C=C(\CC(=O)O)c2nc3ccccc3o2)cc1	?	107.5*	12.1%[46.1 µM]	38.8*
COc1ccccc1Nc1nc2ccccc2n2cnnc12	·	27.6	·	-2.3
COc1ccc(CN(C(=O)c2cc3ccccc3oc2=O)C2CCS(=O)(=O)C2)cc1OC (centres undefined)	?	98.5*	-29.7%[46.1 µM]	45.1*
Brc1ccc(-c2cn3cccnc3n2)cc1	5.9%	75.2*	?	35.2*
COc1ccc(NCC(=O)N/N=C(\C)c2cc3ccccc3o2)cc1	?	20.3	?	15.7*
O=C1C2C3C=CC(C3)C2C(=O)N1CCc1ccccc1 (centres undefined)	23.8%	33.6	1.2%	8.3
CC(C)NS(=O)(=O)c1ccc(OCC(=O)N2CCN(c3ccccc3F)CC2)cc1	-15.2%[46.1 µM]	·	-3.6%[46.1 µM]	·
N#C/C(=C\c1ccc(-c2cccc([N+](=O)[O-])c2)o1)C(=O)Nc1nc(-c2cccs2)cs1	·	-5.9	·	-0.1
CO/N=C(/C(=O)N[C@@H]1C(=O)N2C(C(=O)O)=CCS[C@H]12)c1cnc(N)s1	·	-2.1	·	-3.0
CN=C1S/C(=C\c2ccc(N3CCOCC3)cc2C)C(=O)N1C	5.8%	4.9	1.8%	9.1
C=CCN1C(=O)NC(=O)/C(=C/c2ccc(N(C)C)c(Br)c2)C1=O	-4.9%[46.1 µM]	-12.2	7.94µM*	-2.2
O=C(c1ccccc1)N1CCc2ccccc21	13.1%	20.0	3.9%	18.7
CC(=O)Nc1nc2cc3c(cc2s1)OCCO3	·	29.2*	·	44.2*
COc1cc(S(=O)(=O)N2CCOCC2)cc(C(=O)OCC(=O)NCc2ccco2)c1OC	-2.8%	·	-17.4%	·
COc1cnn(-c2cc(Oc3ccc(C)cc3)ncn2)c(=O)c1Cl	?	-6.0	-0.2%	-1.1
O=C(NCc1ccncc1)c1ccc(S(=O)(=O)Nc2ccccc2)cc1	-23.8%	·	10.6%	·
Cc1ccccc1NC(=S)Nn1cnnc1	·	-27.5	·	-4.0
O=C(CCNC(=O)c1ccccc1Cl)Nc1nc(-c2ccccc2Cl)cs1	?	39.8	5.9%[46.1 µM]	21.9*
Cc1ccc(-c2ccc(NC(=O)C3C4C=CC(C4)C3C(=O)O)cc2)o1 (centres undefined)	15.6%	62.2*	?	46.4*
COc1ccc(/C=C2\CCC(C3CCCC3)C2=O)cc1Cn1cccn1 (centres undefined)	?	2.6	-10.1%	0.9
CCc1ccc(-c2nc(CCl)cs2)cc1	-0.1%	90.0*	-29.6%	36.8*
COc1ccc(S(=O)(=O)N2CCCC2CNC(=O)C(=O)NCCc2ccccc2)cc1 (centres undefined)	?	·	-28.8%[46.1 µM]	·
COc1ccc(N2C(=O)C(F)(F)C2c2ccc(C)cc2)cc1OC (centres undefined)	-11.3%[46.1 µM]	-4.5	-2.9%[46.1 µM]	-0.8
NNc1nc(-c2ccccc2)nc2sc3c(c12)CCCC3	?	108.6*	?	62.0*
SMILES	Marburg entry inh	Shiga inhibitor	Lassa entry inh	CHX counter
CCOc1ccc(/C(O)=C2/C(=O)C(=O)N(CC3CCCO3)C2c2cccs2)cc1 (centres undefined)	?	8.3	2.0%	-1.7
COc1ccc(C(=O)/C(=C/c2cccs2)c2nc3ccccc3o2)cc1	?	92.7*	-2.0%	43.0*
Cc1cc(C)nc(Nc2ccc(C)c([N+](=O)[O-])c2)n1	13.7%[46.1 µM]	53.9*	10.1%	17.1*
Cc1cc(=O)c(C(=O)Nc2ccc(N3CCOCC3)cc2N2CCOCC2)nn1-c1ccccc1Cl	0.1%	·	-11.2%	·
O=C(Nc1nc2cc3c(cc2s1)OCO3)C1CC1	?	81.3*	-4.0%	24.3*
O=C(O)c1cc(N=Nc2c(O)ccc3ccccc23)cc(C(=O)O)c1	-8.1%	-1.0	?	7.8
CN(C)/C=C/C(=O)c1ccc(-n2cccc2)cc1	·	74.6*	·	30.2*
CC1CC(=Cc2ccc(N)cc2)C(=O)O1 (centres undefined)	?	·	0.8%[46.1 µM]	·
Clc1cc(Cl)c2nc(N3CCCCC3)sc2c1	9.3%	72.5*	?	34.5*
CC(C)(C)C(=O)NC(=S)Nc1ccc(Cc2ccncc2)cc1	?	-8.9	-18.3%	-0.4
CCSc1nnc(NC(=O)c2ccc(C)o2)s1	16.3%	33.4*	1.4%	26.7*
Cc1ccc2[nH]cc(/C=C/c3cc[n+](C)cc3)c2c1	5.01µM*	-0.6	?	-3.8
C=CCn1c(-c2csc(-c3ccc(OC)c(OC)c3)n2)n[nH]c1=S	7.2%[46.1 µM]	-3.2	13.4%	10.4
CCN(CC)C(=O)c1cccc2nc3ccccc3nc12	-11.4%	3.6	23.3%	-2.0
Cc1ccc(NC(=O)c2ccc(C(C)(C)C)cc2)cc1[N+](=O)[O-]	21.5%	11.8*	-0.9%	43.4*
COc1ccc2nc(NCc3ccccc3)[nH]c2c1	-23.5%	86.3	?	23.6*
Cc1cccc(NC(=O)CC2NCCNC2=O)c1 (centres undefined)	6.5%	38.6	0.0%	24.1*
Cc1cc(OCCN2CCOCC2)ccc1Cl	·	137.7*	·	31.7*
Cc1ccc(/C=N\Nc2cn[nH]c(=O)c2Cl)cc1	-6.8%	107.0	10.7%	37.8*
Cc1ccc(S(=O)(=O)Nc2cccc(C(=O)NCC3CCCO3)c2)cc1F (centres undefined)	-19.3%	·	3.3%	·
C[C@H]1[C@H](O)[C@@H](N=[N+]=[N-])CCO[C@H]1c1ccccc1	-11.7%[14.2 µM]	·	·	·
Cn1c(NN=O)nc2ccccc21	?	48.5*	?	28.3*
COc1ccc(N(CC(=O)Nc2ccccc2OC)S(=O)(=O)c2ccc(OC)c(OC)c2)cc1	·	-8.1	·	-2.9
CN(C)S(=O)(=O)c1cccc(NC(=O)COC(=O)c2cc3ccccc3oc2=O)c1	?	134.4*	6.6%[46.1 µM]	51.0*
COc1ccc(CNc2nc3ccccc3n2Cc2ccc(Cl)cc2)cc1OC	11.2µM*	-0.9	?	-4.6
SMILES	Marburg entry inh	Shiga inhibitor	Lassa entry inh	CHX counter
O=C(c1ccccc1)c1nn(-c2ccc(Cl)cc2)c(=O)cc1C(F)(F)F	8.91µM*	32.9*	11.2µM*	12.9*
COc1ccc(-c2cc(C(=O)NCc3ccco3)c3ccccc3n2)cc1	·	27.5	·	14.3*
S=C(Nc1ccc2[nH]ccc2c1)NC1CCCCC1	0.5%	65.0*	·	37.3*
CCS(=O)(=O)c1ncc(Cl)c(C(=O)N2CCN(c3cccc(Cl)c3)CC2)n1	5.62µM*	·	?	·
COc1ccc(C(=O)N/N=C/c2cc(Br)ccc2O)cc1OC	8.91µM*	-13.1	2.51µM*	-1.1
Cc1nc(-c2ccccc2)sc1CCNC(=O)C(=O)Nc1ccc2c(c1)OCCO2	·	·	10.1%[46.1 µM]	·
Cc1ccc(-n2c(SCC(=O)Nc3ccc4c(c3)OCCO4)nc3c([nH]c4ccccc43)c2=O)cc1	·	·	-2.7%[46.1 µM]	·
O=[N+]([O-])c1ccccc1NCCNS(=O)(=O)c1ccc(Cl)cc1	3.6%	-7.9	-0.1%	3.4
CCn1c(/C=C\c2ccccc2C)nc2ccccc2c1=O	·	81.7*	·	23.4*
CS(=O)(=O)c1ccc(Cl)c(NC(=O)COC(=O)c2c(Cl)cccc2Cl)c1	-13.3%	20.1	-12.0%	-2.8
Cc1oc2ccc(O)c(CN3CCN(C)CC3)c2c1C(=O)Nc1cccc(C(F)(F)F)c1	-24.5%[46.1 µM]	·	?	·
CCOC(=O)c1c(NC(=O)OC)sc(C(=O)N(C)C)c1C	-19.4%	-21.8	11.9%	5.7
